PubChem BioAssay (NCI)
This is part of a sample that, as a whole, favours compounds with a hit. Of some 79,000 tested, about 15% had one in any assay. Activity calls are given as the source filed them. Rule as the data show it: active = growth inhibition above about 70%; inactive = the rest.

Experiments:
[1] = NCI Yeast Anticancer Drug Screen. Data for the rad52 strain (AID 147);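 also: 0% = growth of vehicle-treated control cultures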; conditions: S. cerevisiae rad52 mutant growth inhibition, active compounds read high
Procedure, shortened: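 DNA repair-defective yeast; compound exposure; growth scored against vehicle controls.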

[2] = NCI Yeast Anticancer Drug Screen. Data for the wt1 strain (AID 149);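 also: 0% = growth of vehicle-treated wt1 cultures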; conditions: S. cerevisiae wt1 strain (SPY 50644) growth inhibition, active compounds read high
Procedure, shortened: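 Growth inhibition read against vehicle controls after compound exposure of the wt1 yeast strain.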

[3] = NCI Yeast Anticancer Drug Screen. Data for the rad50EPP+ strain (AID 151);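 also: 0% = growth of vehicle-treated control cultures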; conditions: S. cerevisiae rad50 mutant strain, active compounds read high
Procedure, shortened: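 rad50EPP+ yeast treated with test compounds. Readout: growth vs vehicle control.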

[4] = NCI Yeast Anticancer Drug Screen. Data for the mgt1 strain (AID 153); conditions: S. cerevisiae mgt1 mutant growth inhibition, active compounds read high
Procedure, shortened: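 Growth inhibition relative to vehicle controls was scored for the mgt1 yeast strain after compound exposure.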

[5] = NCI Yeast Anticancer Drug Screen. Data for the rad50 strain (AID 155);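 also: 0% = growth of vehicle-only cultures of the same strain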; conditions: S. cerevisiae rad50 strain growth inhibition, active compounds read high
Procedure, shortened: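 Readout: growth inhibition relative to vehicle-treated cultures. Compound exposure was carried out in a genetically defined yeast strain deficient in DNA damage repair.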

[6] = NCI Yeast Anticancer Drug Screen. Data for the mec2-1 strain (AID 157); conditions: S. cerevisiae mec2-1 strain, active compounds read high
Procedure, shortened: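 Growth inhibition is read against vehicle-treated controls after compound exposure of the mec2-1 yeast strain, which is defective in DNA damage repair or cell cycle control.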

[7] = NCI Yeast Anticancer Drug Screen. Data for the rad14 strain (AID 159);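 also: 0% = growth of vehicle-treated control cultures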; conditions: S. cerevisiae rad14 strain growth inhibition, active compounds read high
Procedure, shortened: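 Growth inhibition vs vehicle controls; genetically altered yeast strain (DNA damage repair defect) treated with test compounds.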

[8] = NCI Yeast Anticancer Drug Screen. Data for the sgs1 mgt1 strain (AID 161);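 also: 0% = growth of cultures given vehicle only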; conditions: S. cerevisiae sgs1 mgt1 strain, active compounds read high
Procedure, shortened: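 Percent growth inhibition was derived by comparing compound-exposed mutant yeast with vehicle-exposed cultures. The strain carries alterations in DNA damage repair.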

[9] = NCI Yeast Anticancer Drug Screen. Data for the CLN2oe strain (AID 163);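 also: 0% = growth of vehicle-only control cultures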; conditions: S. cerevisiae CLN2oe strain, active compounds read high
Procedure, shortened: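 Compound-treated yeast; growth vs vehicle ctrl = % inhibition. Genetically altered strain (cell-cycle control).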

[10] = NCI Yeast Anticancer Drug Screen. Data for the cln2 rad14 strain (AID 165);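 also: 0% = growth equal to vehicle treated cultures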; conditions: S. cerevisiae cln2 rad14 strain, active compounds read high
Procedure, shortened: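 Growth inhibition, relative to vehicle-treated controls, is the read-out. The test organism is a yeast strain with defined genetic alterations, cln2 rad14.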

[11] = NCI Yeast Anticancer Drug Screen. Data for the bub3 strain (AID 167); conditions: S. cerevisiae bub3 mutant strain, active compounds read high
Procedure, shortened: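 Readout: yeast growth inhibition, expressed relative to vehicle-only wells. The test organism is a mutant strain from a panel with lesions in DNA repair or checkpoint genes.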

[12] = NCI Yeast Anticancer Drug Screen. Data for the wt2 strain (AID 169);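 also: 0% = growth of vehicle-treated yeast cultures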; conditions: S. cerevisiae wt2 strain growth inhibition, active compounds read high
Procedure, shortened: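 Compound exposure of yeast; growth compared with vehicle controls; inhibition reported.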

[13] = NCI Yeast Anticancer Drug Screen. Data for the mlh1 strain (AID 171);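 also: 0% = growth of vehicle-treated control cultures of the same strain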; conditions: S. cerevisiae mlh1 strain growth inhibition, active compounds read high
Procedure, shortened: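 Compounds are applied to a genetically altered yeast strain, and its growth is compared with that of vehicle-treated cultures to give percent inhibition.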

[14] = NCI Yeast Anticancer Drug Screen. Data for the sgs1 strain (AID 173);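 also: 0% = growth of vehicle-only control cultures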; conditions: S. cerevisiae sgs1 mutant, active compounds read high
Procedure, shortened: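 Compounds applied to genetically altered yeast; growth compared with vehicle-treated cultures to give % inhibition.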

[15] = NCI Yeast Anticancer Drug Screen. Data for the mlh1 rad18 strain (AID 175); conditions: S. cerevisiae mlh1 rad18 strain growth inhibition, active compounds read high
Procedure, shortened: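 Cells of a genetically altered yeast strain, deficient in DNA damage repair, were treated with compound. Their growth was then compared with that of vehicle-treated cultures to give inhibition.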

[16] = NCI Yeast Anticancer Drug Screen. Data for the rad18 strain (AID 177); conditions: S. cerevisiae rad18 mutant growth inhibition, active compounds read high
Procedure, shortened: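 Compounds are applied to a repair-deficient yeast strain, and growth is compared with that of vehicle-treated cultures to give percent inhibition.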

[17] = at 5.0 µM (retest, dose inferred, filed as 0.5)
[18] = at 50.0 µM (retest, dose inferred, filed as 5.0)

Measured: growth inhibition

Nc1cc2ccccc2cc1N
active: [3]; at 100.0 µM 76% | [5]; at 50.0 µM 89.3% | [6]; at 50.0 µM 91.5% | [8]; at 50.0 µM 88.7% | [10]; [18] 70% | [10]; at 50.0 µM 90.1% | [11]; [18] 95% | [11]; at 50.0 µM 90.5% | [15]; at 50.0 µM 90.8%
inactive: [1]; at 1.2 µM -47% | [1]; at 3.7 µM -35% | [1]; at 11.0 µM -41% | [1]; at 33.0 µM -39% | [1]; at 100.0 µM 25% | [2]; at 1.2 µM -28% | [2]; at 3.7 µM -14% | [2]; at 11.0 µM -17% | [2]; at 33.0 µM 3% | [2]; at 100.0 µM 20% | [3]; at 1.2 µM -37% | [3]; at 3.7 µM -13% | [3]; at 11.0 µM 40% | [3]; at 33.0 µM 59% | [4]; at 1.2 µM -30% | [4]; at 3.7 µM -42% | [4]; at 11.0 µM -33% | [4]; at 33.0 µM -23% | [4]; at 100.0 µM -18% | [5]; at 1.2 µM -33% | [5]; at 3.7 µM -23% | [5]; [17] 14% | [5]; at 11.0 µM -26% | [5]; at 33.0 µM 12% | [5]; [18] 17% | [5]; at 100.0 µM 63% | [6]; at 1.2 µM -41% | [6]; at 3.7 µM -45% | [6]; [17] 4% | [6]; at 11.0 µM -46% | [6]; at 33.0 µM -35% | [6]; [18] 15% | [6]; at 100.0 µM -15% | [7]; at 1.2 µM -15% | [7]; at 3.7 µM -17% | [7]; at 11.0 µM -13% | [7]; at 33.0 µM -16% | [7]; at 100.0 µM 6% | [8]; [17] 19% | [8]; [18] 26% | [9]; at 1.2 µM 10% | [9]; at 3.7 µM 4% | [9]; at 11.0 µM 4% | [9]; at 33.0 µM 23% | [9]; at 100.0 µM 45% | [10]; [17] 21% | [11]; at 1.2 µM -35% | [11]; at 3.7 µM -36% | [11]; [17] 25% | [11]; at 11.0 µM -30% | [11]; at 33.0 µM -38% | [11]; at 100.0 µM 24% | [12]; at 1.2 µM -18% | [12]; at 3.7 µM -18% | [12]; at 11.0 µM -25% | [12]; at 33.0 µM -34% | [12]; at 100.0 µM -28% | [13]; at 1.2 µM -22% | [13]; at 3.7 µM -22% | [13]; at 11.0 µM -18% | [13]; at 33.0 µM -11% | [13]; at 100.0 µM 16% | [14]; at 1.2 µM 13% | [14]; at 3.7 µM 20% | [14]; at 11.0 µM 16% | [14]; at 33.0 µM 33% | [14]; at 100.0 µM 63% | [15]; [17] 6% | [15]; [18] 40% | [16]; at 1.2 µM -22% | [16]; at 3.7 µM -26% | [16]; at 11.0 µM -16% | [16]; at 33.0 µM -1% | [16]; at 100.0 µM 46%
